Hit rate of the full screen: of about 53,000 sequences, about 3,700 (7%) were called active. The sample as a whole holds a higher share of actives than the screen did. Unmarked numbers belong to inactive results.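 Rule for the calls: active = gene knockdowns whose robust z-score for IL-1 alpha signal is at least 2 or at most -2, so actives lie on both sides; inactive = the rest.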
Assay: Components of the Cytosolic LPS Sensing Pathway: Gene Identification via Genome-wide siRNA Screen
Details: RAW264.7 macrophages, IL-1a HTRF, actives lie on both sides, screened at 100 nM (by protocol), cells primed 5 h with Pam3CSK4 first
From the text: Non-canonical inflammasome activation by cytosolic LPS is a critical component of the host response to Gram-negative bacterial infection, however we lack a comprehensive understanding of the cellular processes that control this pathway. Here we describe a genome-wide siRNA screen to identify genes regulating the mouse macrophage IL-1 alpha response to cytosolic LPS.
RAW264.7 cells were maintained in complete DMEM media, comprising DMEM with 4.5 g/L glucose, 10% FBS (Gemini Bio-Products, West Sacramento, CA), 2 mM Glutamine (Lonza) and 20 mM HEPES (Lonza), hereafter complete DMEM.
The RNAi screen was conducted in 384-well format using the Ambion Silencer Mouse Genome siRNA Library (#4391425), which consists of three unique, nonoverlapping, nonpooled siRNAs for each of 17,000 gene targets. siRNA reagents ([…]) were stamped into 384-well white flat-bottom microplates (Corning, 3570) using a Velocity11 VPrep liquid handling system (Agilent) integrated into a BioCel robotic platform (Agilent) in columns 1-22, leaving columns 23-24 empty for negative (Ambion, Negative control #1) and positive (mouse Casp4) controls, respectively. The median value of each plate's negative control column was used to normalize sample wells, and the positive control was used to assess transfection efficiency and assay performance.
Lipofectamine RNAiMAX Transfection Reagent ([…]; Invitrogen) was added in […] serum-free, antibiotic-free media to plate wells using a Thermo Scientific Matrix WellMate and Microplate Stacker. Plates were incubated for 45 min at room temperature to allow for the sufficient formation of siRNA-lipid complexes. Cells were seeded at a density of 1x10^4 cells per well in 20 microL media containing 20% (vol/vol) FBS without antibiotics. The final concentration of siRNA in each well was 100 nM. Cells were cultured for 48h at 37 degrees C in 5% CO2 before addition of […] of TLR ligand Pam3CSK4 for 5 hours. The medium was then removed, replaced with […] growth media and cell were transfected with […] of LipidA and TransIT-TKO (Mirus) for 24 hour. At the end of the LipidA treatment, […] of supernatant was transferred to a 384 Greiner Bio-one non-binding low volume plate and […] of IL-1a HTRF reagent (Cisbio, 62MIL1APEH) was added and incubated at room temperature overnight. The plates were read on an EnVision plate reader (PerkinElmer). Cell viability was measured by adding 20ul Cell Titer Glo to the original plate and running a luminescence read on the EnVision. The quantified IL-1a signal for each siRNA gene-targeted well was divided by the median of the negative control wells and multiplied by 100 to achieve a negative control normalized value for each well/siRNA. This normalized value was then used to generate a robust z-score by first taking the log of each value and then by subtracting the median and dividing by the […].

First: GCUCAUUCGUCCUCACAGUTT against Olfr312
Second: GGCUGUCCAACAAGCAGAGTT against Plekhm3
The z-score of the first is lower: -1.11 for the first, 0.163 for the second.

Compared with GGUAGACCUUUUGUCACGGTT against Cers2, GGGUUUAAUCAUGAUAGAATT against Tet2 is lower in z-score: -0.0497 for the first, -0.583 for the second.

Compared with GGCUUUCCCAAAGACUUCUTT against Col11a2, GGACAUCAUCCAGGAAAACTT against Bcar3 is lower in z-score: 0.518 for the first, -0.347 for the second.

Going from CAACUCUCUUGCUCAGACATT against Olfr814 to CGAACGGAAAAAUGGAAGUTT against Mrtfb, the z-score rises from -0.268 to 0.784.

First: GGUCAUAGAGACAGACUACTT against Lcn12
Second: CGCAGAACCCUGGUUUCUATT against Trappc11
The z-score of the first is lower: -0.378 for the first, -0.232 for the second.

Going from GGACUUUCUCUAGGAUCCATT against Slamf8 to GGCUGGUUACCUGCAUAAGTT against Sh3bp2, the z-score rises from -0.705 to 0.225.

Going from GGCCUCCUAACAAUUCAGCTT against Foxp1 to GCUCAGAGCAUGUUGGUGGTT against Dstyk, the z-score falls from 0.0693 to -0.805.

Compared with GGAUAUACAAGCACAAACUTT against Gjc3, GGGAUUUAAAAGGAAAUGUTT against Gbp7 is lower in z-score: 0.432 for the first, -1.05 for the second.

Compared with GGAGGUGGUGCUUAAAGGUTT against Rnf122, GGUGAAAAGAGAUUUGAAUTT against Sp4 is higher in z-score: 0.41 for the first, 0.587 for the second.

First: GCUCGUUCUUCGACAUCUUTT against Stard3
Second: GCGAUAUUUCAAGAGAAGCTT against Evc2
The z-score of the first is lower: -0.946 for the first, -0.372 for the second.

Going from CCCAAGCCUACCUUACGAGTT against Hipk2 to CCUAAUACCUUCAGUGUUCTT against Ptcd3, the z-score rises from -1.67 to 0.865.

First: GGUGACUUUUUGGUACAGATT against Mthfr
Second: GGCUGUUAUCCAGAGAGAUTT against Nim1k
The z-score of the first is higher: 0.558 for the first, 0.177 for the second.

Compared with GGACCUGAACACAGCUACUTT against Stoml1, GCCUGACGGCACGUAUGUATT against Acox1 is lower in z-score: 1.04 for the first, 0.527 for the second.

Going from GGUACAGUGCAUCGACAUGTT against Eng to CGGAAGGAAGUGCCUAAACTT against Rcc2, the z-score falls from 0.879 to 0.668.

Compared with GCAGUUAACUACGUUGCAATT against Zranb2, GGGAUGUGAUAGUUCAUAATT against Stil is higher in z-score: -0.44 for the first, -0.304 for the second.

Going from GGAUGAUUAUUGGAGCUAUTT against Vtn to GGACAAUAGGAGCCUUUAATT against Vmn1r211, the z-score falls from 0.128 to 0.125.

First: CCUUCUAGUGCAUCAGUGGTT against Olfr890
Second: GGCUCUGGUCCAAGAAAUGTT against C4b
The z-score of the first is lower: -0.508 for the first, -0.176 for the second.

Going from CCAUGUCGUAUGUGAUUCUTT against Hils1 to GGAUGUUGAACAAAAGAAGTT against Abce1, the z-score falls from -0.528 to -0.863.

First: GCUUAUGUUGUUGUGCAUUTT against Zfyve21
Second: GCUAUUCAAUCUGAGGAAATT against Olfr1278
The z-score of the first is higher: 0.362 for the first, 0.246 for the second.

Going from GCCUGGAUUAUAGGAUCACTT against Tmem208 to GGAUUAGAAUGUCAUGUCUTT against Ddx20, the z-score rises from -1.45 to -1.28.

First: GCAGGUUGCUAUGCAUAUGTT against 9930038B18Rik
Second: CGCAUUUUAGUUCAUCUGUTT against Sowahb
The z-score of the first is higher: 0.722 for the first, -0.669 for the second.

First: GGAUCAAGGAGCAAGUGGUTT against B4galnt1
Second: CCUAUUCCAUUGACAAUGATT against Tubb2a
The z-score of the first is lower: -1.7 for the first, 0.286 for the second.

Going from GCUAAUUCAUGAAUUGAUGTT against Ofd1 to GGAGCAGGAGAAAAUUUUGTT against Olfr437, the z-score falls from 1.01 to -0.0124.

Compared with GGCCCGUCACAUGAAGAAGTT against Ip6k3, GGAGCUAAGUGAUUUUAGATT against Mtf1 is higher in z-score: 0.238 for the first, 0.403 for the second.

Compared with GGAGGAUAUUGGAACUGCCTT against Lrrc26, GGCAUUAUCGUGGUUGGCATT against Ntpcr is lower in z-score: 0.312 for the first, -1.97 for the second.

Going from GCACGAGAGUCUGAAGGAUTT against Mns1 to GGAUCUAUGGACGACCUUCTT against Kcnj10, the z-score falls from -0.2 to -0.643.

First: GGCGUGUCUGUAAAAUCUUTT against Exo5
Second: GCGAGAUUGGUGCAAAACUTT against Grem1
The z-score of the first is higher: 0.656 for the first, -1.43 for the second.

First: CCGUCAUCCGAGCAAUCAGTT against Kcnq5
Second: GGUGGCAGACAUUUCAACATT against Ifi27
The z-score of the first is lower: -0.248 for the first, 1.54 for the second.

Going from GCUUCUUACAGUUUGCCCATT against Vmn1r65 to GGUAAAAAAUGCUUUCAACTT against Olfr1008, the z-score rises from -0.859 to 0.696.

Compared with GGCGACAGCUAAGUGUUGGTT against Gprc5a, GGAGCUGAUAAGAAAACUATT against Gbp2 is higher in z-score: -0.0528 for the first, 0.486 for the second.

Compared with CCCUCAGUUGGUCACAUGUTT against Mpc1, GGGACAAAAUUAUUCCUCCTT against Med14 is lower in z-score: -0.182 for the first, -0.977 for the second.

Going from GGAACAACUUUCAUCUCACTT against Anxa10 to CGAAAUUUAACUUGAACAGTT against Toporsl, the z-score falls from 1.34 to 0.659.

First: AGCAGAAAAAGGAAGGCCATT against Xlr3c
Second: GGACACAGACCUUUGUUAATT against Lpar6
The z-score of the first is higher: 0.733 for the first, -0.0566 for the second.

Going from GCCUGUUUGGUAUUCUUCCTT against Olfr832 to GGGAAACUCUGCAUGAGUATT against Tenm1, the z-score rises from -1.19 to -0.137.

Compared with CCUCUGUUGAACCAUCAUUTT against Gpr21, GGCGGUGAUGGAAUGAACATT against Plod2 is higher in z-score: 0.127 for the first, 0.706 for the second.

Going from CCUACCACAUGGAUGAGUATT against Accs to GGAUUUCAUCUGGUACCUGTT against Ceacam19, the z-score falls from 0.525 to -0.0176.

Compared with CGGAAUAUAGAAUGAAACCTT against Cd200r3, GGACCAUAAAGUGUUACUATT against Tnrc6b is lower in z-score: 0.731 for the first, 0.526 for the second.

First: GGGCCCAUUUUCAGAAAUGTT against Tagln3
Second: GGAGGUUAAGAUUCCAGAGTT against Prune1
The z-score of the first is lower: 0.0546 for the first, 1.52 for the second.

Going from CCUAUGGCCAUGAUCCUUATT against Olfr575 to GGUCAAUGAACCAUCCCACTT against Padi6, the z-score falls from 1.29 to -0.983.

First: GGACCAGAGUAACUUGAAUTT against Zfp128
Second: CCAUUAUUCUAGUGUCCUATT against Olfr1368
The z-score of the first is higher: -0.66 for the first, -0.753 for the second.

First: GGAACUGCUCAAGAUCAAGTT against Plagl2
Second: GGGCUGAUAAUGUUAGCUCTT against Olfr161
The z-score of the first is higher: 1.92 for the first, 0.48 for the second.

Compared with CCUCAUAGGCUUGACAAUUTT against Exoc2, GGCAGCAUGAUUAUUUCAATT against Gm4861 is lower in z-score: -0.0626 for the first, -0.0747 for the second.

Compared with CCUGAAAAGCUAUUGGGUATT against Baat, GGGAUGGAGAAUCAAGAUATT against Tmem117 is lower in z-score: -0.196 for the first, -1.9 for the second.

First: CCCACAUAAAUAAGUUGGUTT against Olfr996
Second: GGUUCAGCUUUUCAUCAGUTT against Cops3
The z-score of the first is lower: -1.02 for the first, 1.37 for the second.

For CCCAGGUUCCGGAGAACAATT against Abcc5, the z-score was 2.14 (active).
In the case of GCCACAACAACUUGAGCAGTT against Amigo1, the z-score is reported as 2.36 (active).
For GGUACCAUCCGGAAUACAATT against Zdhhc19, the z-score was 3.95 (active).
With GAAGCAGAUACCAAAACAATT against Kir3dl1 the z-score was -3.02 (active).
For GGACCUAGUGCGUUCCAAATT against H1f7, the z-score was 2.92 (active).
In the case of GGAAACUUAAGCAAAUUCUTT against Gprc6a, the z-score is reported as 3.11 (active).
In the case of GGAGAUCCUUAAGCUGUUGTT against Aen, the z-score is reported as -2.37 (active).
In the case of GGACAUUCUCUACCGAAUATT against Acsm1, the z-score is reported as 2.04 (active).
With GCAUCAGGCCCGUUCAGAATT against Ddx4 the z-score was 3.23 (active).
For GACCUUCCAGGUCAAGUUGTT against Plcg1, the z-score was 2.56 (active).
In the case of GGUGGAGGAUUUUUCAGAUTT against Hs6st2, the z-score is reported as 2.42 (active).
With GGUUGUCGCCAGAAUCAAGTT against Slc9a3r2 the z-score was 2.28 (active).
With CGAACGAUUGAAGAUUUCUTT against Nat3 the z-score was 2.81 (active).
With CGUGACCAUCAGGCUAAAGTT against Ecrg4 the z-score was 3.42 (active).
In the case of GGGACGGAGAAAAGCUUUUTT against Olfr419, the z-score is reported as 3.92 (active).
For GUUCACACACGAAUUUGACTT against H2-Oa, the z-score was -2.32 (active).
In the case of GCUCUAGGGUCGUAAUGUUTT against Ralb, the z-score is reported as -2.33 (active).
With GGAACACCAUCAAUAAACUTT against Tjap1 the z-score was -2.09 (active).
With GGGCUAUCUUCUGAUUGGCTT against Zp3r the z-score was -2.45 (active).
For GGAAGUAGGACUAGCCAUCTT against Akr1c6, the z-score was 3.37 (active).
